Measured values reported in PubChem BioAssay (NCATS).
Results filed as inconclusive are left out. Calls of active or inactive are those of the source. Unless noted, the call rests on the fitted dose curve; in most records, active means well fitted curve in the direction sought with a large enough effect; inconclusive means small, poorly fitted or top-dose-only effect, or another doubt; inactive means no such curve, though single readings can be large; an effect the other way counts as inactive or inconclusive.

What was measured:
[1] = target: ATP-dependent DNA helicase Q1 (Homo sapiens) (UniProt P46063); test: qHTS Validation Assay for Inhibitors of RecQ-Like Dna Helicase 1 (RECQ1) (AID 2353); settings: recombinant RECQ1 helicase DNA unwinding assay; series mostly up to 25.6 µM
In short: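 RECQ1T1 50 nM; forked duplex (20 bp + 30-nt ss tails) 200 nM, ATP 2 mM final; pH 8.0, 2 mM MgCl2, 2.5 ug/ml poly(dI-dC); 15 min compound preincubation; discontinuous kinetic read over 2 h at RT.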

[2] = target: RecQ-like DNA helicase BLM (Homo sapiens) (UniProt P54132); test: qHTS Validation Assay for Inhibitors of Bloom's syndrome helicase (BLM) (AID 2364); settings: BLM helicase DNA unwinding, fluorescence, in vitro; series mostly up to 57.1 µM; further: potency means the concentration at half of the fitted maximal effect
In short: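 50 nM BLM preincubated 15 min at room temperature with compound in pH 8.0 Tris buffer containing 2.5 ug/ml poly(dI-dC); started with 200 nM TAMRA/BHQ-2 forked duplex and 2 mM ATP (final). Unwinding read as TAMRA fluorescence increase, two reads 2 h apart.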

[3] = Cytometric Cell-Based qHTS for Inhibitors of the mTORC1 Signaling Pathway in MEF (Tsc2-/-, p53-/-) Cells (AID 2660); settings: mTORC1 pathway cytometry; series mostly up to 38.3 µM; further: potency means the concentration at half of the fitted maximal effect
In short: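 Cells are plated, treated with compound for 24 hrs at 37 degree Celsius, then fixed, blocked and immunostained for phospho-rpS6 Ser235/236. Propidium iodide counterstain follows. Per-well % positive cells is derived from the PI-normalized phospho-S6 signal.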

[4] = High Content Imaging Cell-Based qHTS for Inhibitors of the mTORC1 Signaling Pathway in MEF (Tsc2-/-, p53-/-) Cells (AID 2666); settings: series mostly up to 38.3 µM;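 further: percent of cells scored positive for phospho-rpS6 Ser235/236 immunostaining by imaging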; further: potency means the concentration at half of the fitted maximal effect
In short: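 MEF Tsc2-/- p53-/- (empty vector), DMEM/10% FBS; cpd 24 h 37 °C; PFA fix, Alexa-488 p-rpS6 S235/236 Ab, Hoechst; imaged; rapamycin-defined inhibition; % positive cells/well.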

[5] = High Content Imaging Cell-Based qHTS for Inhibitors of the mTORC1 Signaling Pathway in MEF Cells (AID 2667); settings: series mostly up to 38.3 µM; further: potency means the concentration at half of the fitted maximal effect
In short: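 Read-out is the share of phospho-rpS6-positive cells per well, from Hoechst-normalized Alexa-488 Ser235/236 staining imaged on IN Cell. Cells: WT Tsc2-expressing Tsc2-/-, p53-/- MEFs exposed to compound for 24 hrs.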

[6] = Cytometry Cell-Based qHTS for Inhibitors of the mTORC1 Signaling Pathway in MEF cells (AID 2668); settings: mTORC1 pathway readout; series mostly up to 38.3 µM; further: potency means the concentration at half of the fitted maximal effect
In short: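 MEFs (Tsc2-/-, p53-/- stably expressing WT Tsc2) treated 24 h at 37 degree Celsius, fixed, stained with Alexa-488 anti-phospho-rpS6 Ser235/236 and propidium iodide; Acumen laser scanning. Reported as % positive cells, phospho-S6 normalized to PI.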

[7] = Validation screen for inhibitors of Lassa infection (AID 463096; calls by dose curve; further: potency means the concentration at half of the fitted maximal effect); settings: Lassa virus infection, cell-based; series mostly up to 46.1 µM
[8] = Validation screen for small molecules that induce DNA re-replication in MCF 10A normal breast cells (AID 463097); settings: MCF 10A cells, DNA re-replication phenotype imaging; series mostly up to 46.1 µM; further: nearly all actives have a fitted effect of over 60% in size; further: potency means the concentration at half of the fitted maximal effect
In short: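 MCF 10A cells exposed to compound 48 hr at 37 C, 5% CO2, then Hoechst-stained 40 min. Laser-scanning imaging of nuclear DNA content (405 nm ex, 500-530 nm em); re-replication scored as rise in nuclei with elevated fluorescence intensity.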

[9] = target: Ubiquitin carboxyl-terminal hydrolase 2 (Homo sapiens) (UniProt O75604); test: qHTS Validation Assay for Inhibitors of Ubiquitin-specific Protease USP2a Using CHOP2 as the Reporter (AID 463106); settings: USP2a cleavage of CHOP2 reporter, enzymatic; series mostly up to 38.3 µM; further: potency means the concentration at half of the fitted maximal effect
In short: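 Fluorescence read-out at Ex 485nm/Em 531nm after 60min RT, following addition of 25nM Ub-CHOP2 plus 25nM reporter substrate to USP2 core (10nM) pretreated 30min with compound. Data normalized to NEM full inhibition; concentration-response curves fitted.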

[10] = target: DNA polymerase III PolC-type (Bacillus subtilis (strain 168)) (UniProt P13267); test: qHTS Validation Assay for the Inhibitors of DNA Replication in Gram-Positive Bacteria (AID 485295); settings: Gram-positive bacterial DNA replication assay; series mostly up to 57.1 µM; further: potency means the concentration at half of the fitted maximal effect
In short: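 Reconstituted B. subtilis Pol III holoenzyme (PolC, beta clamp, SSB, primase) preincubated with compound, then M13Gori single-stranded circular template with dNTPs/NTPs added; room temperature reaction. Stopped with EDTA/PicoGreen; dsDNA fluorescence read, EDTA as full-inhibition control.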

Measured: Potency

Sequence of RecQ-like DNA helicase BLM (Homo sapiens) (P54132 whole entry, looked up): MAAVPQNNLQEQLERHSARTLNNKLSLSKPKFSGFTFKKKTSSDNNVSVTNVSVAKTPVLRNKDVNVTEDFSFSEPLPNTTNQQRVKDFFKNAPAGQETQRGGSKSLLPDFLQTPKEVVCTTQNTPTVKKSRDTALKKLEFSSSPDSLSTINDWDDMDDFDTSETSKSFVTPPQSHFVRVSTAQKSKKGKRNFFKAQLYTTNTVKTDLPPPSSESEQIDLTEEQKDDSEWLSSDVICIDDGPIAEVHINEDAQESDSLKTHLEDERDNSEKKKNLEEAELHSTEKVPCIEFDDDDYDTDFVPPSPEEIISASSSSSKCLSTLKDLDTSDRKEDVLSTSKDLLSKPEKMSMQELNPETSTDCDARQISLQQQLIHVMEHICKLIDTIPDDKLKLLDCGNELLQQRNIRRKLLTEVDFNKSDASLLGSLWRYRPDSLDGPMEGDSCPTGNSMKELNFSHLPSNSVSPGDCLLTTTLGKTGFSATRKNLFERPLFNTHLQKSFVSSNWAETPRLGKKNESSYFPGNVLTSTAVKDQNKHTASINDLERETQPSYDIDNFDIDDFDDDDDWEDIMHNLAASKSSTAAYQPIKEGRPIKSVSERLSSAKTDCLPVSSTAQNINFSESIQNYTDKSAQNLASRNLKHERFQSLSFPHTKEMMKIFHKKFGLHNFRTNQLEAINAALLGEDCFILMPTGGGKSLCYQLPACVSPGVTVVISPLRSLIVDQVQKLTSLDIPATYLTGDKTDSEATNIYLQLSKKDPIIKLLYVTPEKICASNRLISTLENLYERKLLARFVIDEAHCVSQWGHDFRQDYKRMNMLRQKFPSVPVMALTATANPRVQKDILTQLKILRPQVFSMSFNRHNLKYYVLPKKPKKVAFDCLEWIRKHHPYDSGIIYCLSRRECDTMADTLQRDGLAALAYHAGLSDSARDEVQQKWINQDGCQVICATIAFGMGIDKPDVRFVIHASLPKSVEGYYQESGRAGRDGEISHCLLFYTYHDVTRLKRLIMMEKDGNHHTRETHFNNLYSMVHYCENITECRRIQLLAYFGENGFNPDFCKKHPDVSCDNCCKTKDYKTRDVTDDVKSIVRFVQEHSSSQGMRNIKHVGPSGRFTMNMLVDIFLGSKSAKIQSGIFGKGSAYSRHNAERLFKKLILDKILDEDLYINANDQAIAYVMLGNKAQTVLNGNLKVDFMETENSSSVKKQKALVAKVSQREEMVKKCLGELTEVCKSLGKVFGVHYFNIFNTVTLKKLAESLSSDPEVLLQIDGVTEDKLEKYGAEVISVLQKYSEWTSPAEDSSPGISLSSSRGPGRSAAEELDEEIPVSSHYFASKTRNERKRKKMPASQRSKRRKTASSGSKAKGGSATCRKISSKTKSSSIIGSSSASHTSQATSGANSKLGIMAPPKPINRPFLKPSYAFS
Sequence of DNA polymerase III PolC-type (Bacillus subtilis (strain 168)) (P13267 whole entry, looked up): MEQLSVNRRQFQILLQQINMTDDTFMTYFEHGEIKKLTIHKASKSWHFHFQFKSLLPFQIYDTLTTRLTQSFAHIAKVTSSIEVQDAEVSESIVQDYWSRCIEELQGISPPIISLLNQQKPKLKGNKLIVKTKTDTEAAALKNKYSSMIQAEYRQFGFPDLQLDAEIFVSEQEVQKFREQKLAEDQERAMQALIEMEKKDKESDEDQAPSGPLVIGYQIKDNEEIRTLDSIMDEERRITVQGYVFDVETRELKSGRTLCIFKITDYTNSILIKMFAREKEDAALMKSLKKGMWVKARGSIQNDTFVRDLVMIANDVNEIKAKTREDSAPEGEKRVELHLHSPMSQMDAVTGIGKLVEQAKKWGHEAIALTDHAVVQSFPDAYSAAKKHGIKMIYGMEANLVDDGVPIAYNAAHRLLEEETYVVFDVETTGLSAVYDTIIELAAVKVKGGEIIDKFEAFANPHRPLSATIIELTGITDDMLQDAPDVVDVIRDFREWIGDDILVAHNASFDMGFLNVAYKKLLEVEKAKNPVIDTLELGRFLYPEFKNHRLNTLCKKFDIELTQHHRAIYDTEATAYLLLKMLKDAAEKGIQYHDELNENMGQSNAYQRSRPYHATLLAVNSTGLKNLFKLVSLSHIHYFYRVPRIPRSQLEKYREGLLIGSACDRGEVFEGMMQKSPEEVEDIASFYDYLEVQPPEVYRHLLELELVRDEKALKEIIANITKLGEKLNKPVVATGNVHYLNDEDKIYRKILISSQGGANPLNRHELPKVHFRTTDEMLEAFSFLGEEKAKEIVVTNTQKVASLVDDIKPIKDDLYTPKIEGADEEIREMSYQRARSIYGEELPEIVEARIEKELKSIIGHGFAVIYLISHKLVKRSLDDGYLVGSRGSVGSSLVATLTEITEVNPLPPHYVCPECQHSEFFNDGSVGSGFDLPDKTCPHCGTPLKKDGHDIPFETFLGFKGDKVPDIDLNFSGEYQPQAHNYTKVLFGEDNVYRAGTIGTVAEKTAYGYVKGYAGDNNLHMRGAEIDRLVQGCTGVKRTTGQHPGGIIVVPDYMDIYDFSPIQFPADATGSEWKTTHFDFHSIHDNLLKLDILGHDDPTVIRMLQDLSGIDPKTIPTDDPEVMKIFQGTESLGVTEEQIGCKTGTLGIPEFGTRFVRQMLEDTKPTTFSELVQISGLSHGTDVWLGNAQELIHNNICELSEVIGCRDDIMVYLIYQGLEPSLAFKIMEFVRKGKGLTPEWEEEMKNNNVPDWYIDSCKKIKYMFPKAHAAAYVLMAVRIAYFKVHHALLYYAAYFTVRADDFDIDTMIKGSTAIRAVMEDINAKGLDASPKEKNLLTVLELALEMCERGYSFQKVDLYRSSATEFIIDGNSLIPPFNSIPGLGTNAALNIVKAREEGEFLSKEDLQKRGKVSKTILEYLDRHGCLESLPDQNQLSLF
Sequence of Ubiquitin carboxyl-terminal hydrolase 2 (Homo sapiens) (O75604 whole entry, looked up): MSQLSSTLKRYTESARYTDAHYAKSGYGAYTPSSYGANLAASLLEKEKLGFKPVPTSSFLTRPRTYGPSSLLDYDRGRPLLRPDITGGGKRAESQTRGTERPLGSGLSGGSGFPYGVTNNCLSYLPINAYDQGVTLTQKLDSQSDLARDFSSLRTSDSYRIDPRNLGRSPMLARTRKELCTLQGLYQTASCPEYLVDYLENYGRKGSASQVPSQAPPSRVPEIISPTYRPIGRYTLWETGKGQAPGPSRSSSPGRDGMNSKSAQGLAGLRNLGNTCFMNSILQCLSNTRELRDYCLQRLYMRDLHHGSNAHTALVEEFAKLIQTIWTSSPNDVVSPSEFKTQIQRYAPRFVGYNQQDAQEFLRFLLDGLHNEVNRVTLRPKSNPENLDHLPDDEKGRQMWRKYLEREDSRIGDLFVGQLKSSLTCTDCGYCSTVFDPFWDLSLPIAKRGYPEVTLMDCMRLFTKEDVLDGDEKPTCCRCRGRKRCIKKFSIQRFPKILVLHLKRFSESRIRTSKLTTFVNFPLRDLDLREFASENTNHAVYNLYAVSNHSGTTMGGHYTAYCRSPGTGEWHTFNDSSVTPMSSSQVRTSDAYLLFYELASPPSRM
Sequence of ATP-dependent DNA helicase Q1 (Homo sapiens) (P46063 whole entry, looked up): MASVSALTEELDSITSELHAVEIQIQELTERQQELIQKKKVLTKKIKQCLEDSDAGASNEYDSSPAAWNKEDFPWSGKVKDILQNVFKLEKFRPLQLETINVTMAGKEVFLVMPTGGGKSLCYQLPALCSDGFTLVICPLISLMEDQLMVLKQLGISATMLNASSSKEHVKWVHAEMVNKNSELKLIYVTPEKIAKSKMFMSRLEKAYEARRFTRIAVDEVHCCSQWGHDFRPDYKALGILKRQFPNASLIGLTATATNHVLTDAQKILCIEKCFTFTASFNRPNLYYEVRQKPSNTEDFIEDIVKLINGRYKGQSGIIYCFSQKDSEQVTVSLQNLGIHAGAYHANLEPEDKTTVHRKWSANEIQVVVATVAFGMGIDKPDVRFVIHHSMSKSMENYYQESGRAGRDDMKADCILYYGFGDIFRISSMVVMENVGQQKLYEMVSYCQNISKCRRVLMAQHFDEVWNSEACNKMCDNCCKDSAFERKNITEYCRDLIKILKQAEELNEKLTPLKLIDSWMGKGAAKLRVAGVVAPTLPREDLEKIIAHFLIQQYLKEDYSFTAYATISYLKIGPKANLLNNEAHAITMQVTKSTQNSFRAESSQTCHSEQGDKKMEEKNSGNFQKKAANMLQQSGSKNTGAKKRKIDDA

CCCN1CCO[C@@H]2c3cc(O)ccc3OC[C@H]21
inactive: all assays above

NC(CCP(=O)(O)O)C(=O)O (stereo not drawn)
inactive: all assays above

C[N+]1(C)C2CCC1CC(OC(=O)C(CO)c1ccccc1)C2 (stereo not drawn)
inactive: all assays above

CCCN(CCC)C1CCc2ccc(O)cc2C1 (stereo not drawn)
inactive: all assays above

C[C@@H]1O[C@H](C[N+](C)(C)C)C[C@H]1O
inactive: all assays above

C#CCOC(=O)C1=CCCN(C)C1
inactive: all assays above

S=C(NC1CCCCC1)N1CCC(c2cnc[nH]2)CC1
not listed: [2]
inactive: all other assays above

Cn1cnc(CCN)c1
not listed: [6]
inactive: all other assays above

CN1C2CCC1CC(OC(=O)c1cc(Cl)cc(Cl)c1)C2 (stereo not drawn)
not listed: [6] | [8]
inactive: all other assays above

NCCc1c[nH]c2ccccc12
inactive: all assays above

NC(=O)CN1CC(O)CC1=O (stereo not drawn)
not listed: [2]
inactive: all other assays above

CN[C@@H]1C[C@@H](c2ccc(Cl)c(Cl)c2)c2ccccc21
active: [3] 18.5 µM
inactive: [1] | [2] | [9] | [10]

COc1cc(C(O)CN)ccc1O (stereo not drawn)
not listed: [2]
inactive: all other assays above

C=CCN1CC[C@]23CCCCC2[C@H]1Cc1ccc(O)cc13 (stereo partly drawn)
inactive: all assays above

CCCN(CCC)[C@@H]1CCc2ccc(O)cc2C1
not listed: [2]
inactive: all other assays above

CC[C@@H]1C(=O)OC[C@@H]1Cc1cncn1C
inactive: [1] | [2] | [7] | [8]

c1ccc2sc(C3(N4CCCCC4)CCCCC3)cc2c1
inactive: all assays above

Cc1nccc2c1[nH]c1ccccc12
inactive: all assays above

C[N+](C)(C)CC(=O)O
inactive: [1] | [2] | [7] | [8]

O=C(O)Cc1cnc[nH]1
not listed: [2]
inactive: all other assays above

NC1CC1c1ccccc1 (stereo not drawn)
not listed: [2]
inactive: all other assays above

C[C@]12CCC3C(CC[C@H]4C[C@H](O)CC[C@]34C)C1CC[C@@H]2C(=O)CO (stereo partly drawn)
inactive: all assays above

C[C@]12N[C@H](Cc3ccccc31)c1ccccc12
inactive: all assays above

CC(=O)NCCc1c[nH]c2ccccc12
not listed: [2]
inactive: all other assays above

CCCCc1ccc(C(=O)O)nc1
not listed: [2]
inactive: all other assays above

Oc1ccc2c3c1O[C@H]1c4[nH]c5c(c4C[C@@]4(O)[C@@H](C2)N(CC2CC2)CC[C@]314)C[C@@]1(O)[C@H]2Cc3ccc(O)c4c3[C@@]1(CCN2CC1CC1)[C@H]5O4
inactive: all assays above

Clc1cnc(Oc2ccc(Oc3ncc(Cl)cc3Cl)cc2)c(Cl)c1
inactive: all assays above

NCc1cc(=O)[nH]o1
inactive: all assays above

NCCc1c[nH]c2ccc(O)cc12
inactive: all assays above

C[C@@H](N)Cc1cnc[nH]1
not listed: [2]
inactive: all other assays above

CC(C)NC(C)Cc1ccc(I)cc1 (stereo not drawn)
inactive: all assays above

NC(=NCCC[C@H](N)C(=O)O)N[N+](=O)[O-]
not listed: [2]
inactive: all other assays above

CS(=N)(=O)CC[C@H](N)C(=O)O (stereo partly drawn)
inactive: all assays above

CCCN1CCC[C@H](c2cccc(O)c2)C1
not listed: [2]
inactive: all other assays above

CC1=NN=C(c2ccc(N)cc2)c2cc3c(cc2C1)OCO3
inactive: all assays above

CNCCc1c[nH]c2ccc(O)cc12
not listed: [2]
inactive: all other assays above

CC(C)Oc1cccnc1N(C)C1CCN(Cc2ccccc2)CC1
not listed: [8]
inactive: all other assays above

O=C(N[C@H]1CN2CCC1CC2)c1ccc(Cl)cc1
inactive: [3] | [4] | [5] | [6] | [9] | [10]

CCn1cc(C(=O)O)c(=O)c2cc3c(cc21)OCO3
inactive: [7]

O=C(O)CC[N+](=O)[O-]
not listed: [2]
inactive: all other assays above

c1ccc(C2(c3ccccc3)CC2C2=NCCN2)cc1 (stereo not drawn)
inactive: [3] | [4] | [5] | [6] | [9] | [10]

CC(=O)Oc1ccccc1C(=O)O
inactive: [7]

CC[C@@]1(O)C(=O)OCc2c1cc1n(c2=O)Cc2cc3ccccc3nc2-1
inactive: [1] | [3] | [4] | [9] | [10]
active: [5] 0.104 µM

c1ccc(CCCN2CCN(CCOC(c3ccccc3)c3ccccc3)CC2)cc1
inactive: [1] | [3] | [4] | [9] | [10]

CC(C)c1ccc2c(c1)c(SC(C)(C)C)c(CC(C)(C)C(=O)O)n2Cc1ccc(Cl)cc1
inactive: [7]

O=C1CCCN1CC#CCN1CCCC1
not listed: [2]
inactive: all other assays above

CCN(CC)CCNC(=O)c1ccc(NC(C)=O)cc1
inactive: [7]

CN[C@@H](C)[C@H](O)c1ccccc1
inactive: [1]
active: [7] 10 µM

Cc1c(C(=O)c2cccc3ccccc23)c2cccc3c2n1[C@H](CN1CCOCC1)CO3
active: [5] 18.5 µM
inactive: [1] | [4] | [7] | [9] | [10]

NC(N)=NOCCC(N)C(=O)O (stereo not drawn)
not listed: [2]
inactive: all other assays above

CC1=C(/C=C/C(C)=C/C=C/C(C)=C/C(=O)O)C(C)(C)CCC1
inactive: [7]

COc1ccc2c(c[n+](C)c3c4cc5c(cc4ccc23)OCO5)c1OC
inactive: [1] | [4] | [5] | [6] | [9]
active: [7] 10 µM | [10] 26.7 µM

CS(=O)(=O)Nc1ccc([N+](=O)[O-])cc1Oc1ccccc1
inactive: [7]

CC[C@@H](C(N)=O)N1CCCC1=O
inactive: [3] | [4] | [5] | [6] | [9] | [10]

COC(=O)[C@@H](N)CCCN=C(N)N[N+](=O)[O-]
inactive: [3] | [4] | [5] | [6] | [9] | [10]

CCc1c(C)[nH]c2c1C(=O)C(CN1CCOCC1)CC2 (stereo not drawn)
inactive: [7]

CC[C@H](CO)Nc1nc(NCc2ccccc2)c2ncn(C(C)C)c2n1
inactive: [7]

CC(C)(C)NCC(O)c1ccc(O)c(CO)c1 (stereo not drawn)
inactive: [7]

NCCCC(N)(C(=O)O)C(F)F (stereo not drawn)
inactive: [7]

CNCCc1ccc(O)c(O)c1
not listed: [2] | [8]
inactive: all other assays above

NC1CCc2cc(O)c(O)cc2C1 (stereo not drawn)
not listed: [2] | [9]
inactive: all other assays above

CC(C)(Sc1ccc(CCN(CCCCC2CCCCC2)C(=O)NC2CCCCC2)cc1)C(=O)O
inactive: [7]

CC(C)C[C@H](NC(=O)[C@@H](O)[C@H](N)Cc1ccccc1)C(=O)O
inactive: [7]

O=C(O)[C@@H]1CCN1
not listed: [2]
inactive: all other assays above

C[C@@H](N)C1CCC(C(=O)Nc2ccncc2)CC1 (stereo partly drawn)
inactive: [7]

Cc1nc(-c2ccc(-c3ccc(C(=O)N4CCc5cc6c(cc54)C4(CCN(C)CC4)CO6)cc3)c(C)c2)no1
active: [7] 10 µM
inactive: [2]

NCCS
inactive: [7]

CC(C[N+](C)(C)C)OC(N)=O (stereo not drawn)
inactive: [7]

Clc1ccc(C(c2ccc(Cl)cc2)n2cc[n+](CC(OCc3ccc(Cl)cc3Cl)c3ccc(Cl)cc3Cl)c2)cc1 (stereo not drawn)
active: [2] 28.2 µM | [7] 11.2 µM | [8] 11.2 µM | [9] 13.1 µM

C/C=C(/C)C(=O)O[C@H]1C(C)=C2[C@H]([C@@H]1OC(=O)CCCCCCC)[C@@](C)(OC(C)=O)C[C@H](OC(=O)CCC)[C@@]1(O)[C@H]2OC(=O)[C@@]1(C)O
inactive: [9]
active: [4] 0.0261 µM | [5] 0.0037 µM | [6] 0.0083 µM

CC(Cc1ccc(O)cc1)NCC(O)c1cc(O)cc(O)c1 (stereo not drawn)
not listed: [1] | [2] | [9]
inactive: all other assays above

NC(CP(=O)(O)O)C(=O)O (stereo not drawn)
not listed: [2]
inactive: all other assays above

CC(=O)[C@H]1CCC2C3CC[C@H]4C[C@H](O)CC[C@]4(C)C3CC[C@@]21C (stereo partly drawn)
not listed: [2] | [8]
inactive: all other assays above

CCN1CCc2nc(N)oc2CC1
inactive: [7]

O=C(Cc1ccc(Cl)c(Cl)c1)N1CCCCC1CN1CCCC1 (stereo not drawn)
not listed: [2]
inactive: all other assays above
